Measurements published in PubChem BioAssay AID430 (Sanford-Burnham Center for Chemical Genomics, 2006).
Screen size: about 63,000 compounds; about 1,100 (1.7%) were called active. The sample as a whole holds a higher share of actives than the screen did. Potency and affinity values are given separately. Values without a mark were called inactive. No stated cut-off is given here; in the data, active means cytotoxicity above about 50%; inactive means the rest.

Assay: HPDE-C7 pancreatic duct cell viability loss – fluorescence, HTS (AID 430);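 further: cells exposed to compound for 48 hours before viability readout; 0% = vehicle and 100% = reference cytotoxic drug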
Settings: HPDE-C7 pancreatic duct cells viability, at 10 µM, stronger effect = higher value
Work on `CC1=NC(Nc2nc(C)c3ccccc3n2)=NC(C)(C)C1` yielded a cytotoxicity of 1.1%. With `CCOc1cccc(C(=O)Nc2nnc(-c3ccco3)s2)c1` the cytotoxicity was 2.3%. With `CCn1c2ccccc2c2cc(NC(=O)c3ccco3)ccc21` the cytotoxicity was 57.2% (active). In the case of `CCN(CC)c1ccc2c(c1)OC(N)=C(C#N)C2c1cccnc1` (centres undefined), the cytotoxicity is reported as 64.4% (active). In the case of `Cc1nc2ccccn2c(=O)c1CCN1CCC(C(=O)c2ccc(F)cc2)CC1`, the cytotoxicity is reported as -14.3%. Compound `CCCOC(=O)CSC1=C(C#N)C(c2ccccc2OCC)C(C#N)C(=O)N1` (centres undefined) has a cytotoxicity of 5.1%. `O=C1CC(O)(C(F)F)Oc2ccc3ccccc3c21` (centres undefined) gave a cytotoxicity of -12.2%. In the case of `CCC(C)(C)n1nnnc1C(c1cc2ccc(OC)cc2[nH]c1=O)N1CCc2ccccc21` (centres undefined), the cytotoxicity is reported as 50.8% (active). Compound `COC(=O)C1=C(N)OC2=C(C(=O)CC(C)(C)C2)C1c1ccoc1` (centres undefined) has a cytotoxicity of -0.4%. In the case of `CC(C)c1nc2sc3c(NCc4ccco4)ncnc3c2c2c1COC(C)(C)C2`, the cytotoxicity is reported as -10.3%. With `CCOc1ccccc1C1C2C(=O)N(c3ccccc3)C(=O)C2ON1c1ccccc1` (centres undefined) the cytotoxicity was -2.8%. `Cc1cc2nc(-c3ccc(SCC(=O)N4CCOCC4)nc3)[nH]c2cc1C` showed a cytotoxicity of -15.5%. With `Cc1oc(-c2cccc(Cl)c2)nc1CN1CCC(C(=O)N2CCN(c3ccccc3F)CC2)CC1` the cytotoxicity was 54.5% (active). Compound `Cc1ccc(NC(=O)c2ccc(OC(=O)c3ccco3)cc2)cc1` has a cytotoxicity of -5.6%. With `COc1ccc(NC(C)=O)cc1NC(=O)CSc1nnc(-c2cccnc2)n1C` the cytotoxicity was -13.3%. With `COc1cccc(C2=CC(c3cccc(OC)c3OC)n3nnnc3N2)c1` (centres undefined) the cytotoxicity was 71.4% (active). With `COc1ccc(C(=O)Oc2cccnc2)cc1OC` the cytotoxicity was -11.9%. `CC1=Nn2c(nnc2-c2n[nH]c3c2CCC3)SC1` gave a cytotoxicity of -3.7%. `CCOc1ccccc1OCCCCN1CCCC1` gave a cytotoxicity of 3%. Compound `COCCCn1c(=O)c2ccccc2c2ccccc2c1=O` has a cytotoxicity of -14.8%. `N#Cc1c(NCCO)nc(NCc2ccccc2)c2c1CCN(Cc1ccccc1)C2` gave a cytotoxicity of 34.2%. In the case of `O=C(Cc1cn2ccsc2n1)Nc1nc2c(s1)CN(Cc1ccccc1)CC2`, the cytotoxicity is reported as -4.7%. Work on `Cc1ccc(-c2[nH]c(=O)n3ccncc23)s1` yielded a cytotoxicity of -9.9%. `CCCCCn1c(N)c(C#N)c2nc3ccccc3nc21` gave a cytotoxicity of 3.3%. For `CCCCn1c(NC(=O)CC)c(C#N)c2nc3ccccc3nc21`, the cytotoxicity was 10%. Work on `Cc1ccnc(Sc2nc3c(c(=O)[nH]c(=O)n3C)n2CCCc2ccccc2)n1` yielded a cytotoxicity of -9.5%. For `COc1ccc(S(=O)(=O)N2CCN(c3ncnc4c(-c5ccccc5)nsc34)CC2)cc1`, the cytotoxicity was 5.6%. In the case of `Cc1cccc(Cn2cnc3c(nnn3Cc3ccc(F)cc3)c2=O)c1`, the cytotoxicity is reported as 1.3%. For `CCS(=O)(=O)CCSc1nc2ccccc2o1`, the cytotoxicity was -9.3%. `CCn1ncc(C2=NOC(C(=O)Nc3cccnc3)C2)c1C` (centres undefined) showed a cytotoxicity of -4.8%. `O=C(O)c1c[nH]ccc1=O` showed a cytotoxicity of -18.4%. With `O=C(Cc1cn2ccsc2n1)Nc1cccc2cnccc12` the cytotoxicity was 11.4%. For `Cc1ccc2nc(NCCO)nc(-c3ccccc3)c2c1`, the cytotoxicity was 16.6%. In the case of `CN(C)C(=O)N1CCN(C(=O)c2ccccc2Sc2ccccc2C#N)CC1`, the cytotoxicity is reported as -6.6%. For `CCCCCCNS(=O)(=O)c1ccc(Cl)s1`, the cytotoxicity was -26.3%. For `Clc1ccccc1CNc1ncnc2nc[nH]c12`, the cytotoxicity was 3.9%. `CCc1nnc(NC(=O)C2CCN(c3nccc(C)n3)CC2)s1` gave a cytotoxicity of -2.7%. Work on `COc1ccc(NS(=O)(=O)c2ccc(Oc3ncccn3)cc2)cc1` yielded a cytotoxicity of 17.1%. `CCC1Sc2ccccc2N(CC(=O)NCCC(C)C)C1=O` (centres undefined) gave a cytotoxicity of -14.5%. Work on `Cc1cc(NC(=O)CS(=O)(=O)c2cn(Cc3cccc(F)c3)c3ccccc23)no1` yielded a cytotoxicity of -2.5%. For `Cc1cccc(-c2nc(CS(=O)CC(=O)NC3CCCC3)c(C)o2)c1` (centres undefined), the cytotoxicity was 10.3%. Work on `O=C(CN1CCCC1)N1c2ccccc2Sc2ccccc21` yielded a cytotoxicity of -13.6%. With `Cn1c(-c2ccc3c(c2)OCO3)cnc1NCc1ccccc1` the cytotoxicity was -1.6%. With `CCOC(=O)Cc1csc(NC(=O)c2cccc(N3C(=O)CCC3=O)c2)n1` the cytotoxicity was -14.9%. Compound `CC(C)CC(=O)Nc1ccc(F)c(Cl)c1` has a cytotoxicity of -0.2%. In the case of `COc1cccc(-c2nc(N3CCCCC3)c3ccccc3n2)c1O`, the cytotoxicity is reported as -7.5%. For `N#Cc1nc(COc2ccc(-c3ccccc3)cc2)oc1NCc1cccnc1`, the cytotoxicity was 61.9% (active). With `C=CCN(CC=C)c1nc2ccccc2nc1C(C#N)C(=O)OCCOC` (centres undefined) the cytotoxicity was 1.9%. Work on `c1ccc(-n2nnnc2Oc2ccc(-c3nnco3)cc2)cc1` yielded a cytotoxicity of -4.8%. For `Cc1cc(C)nc(N2CCC(CNC(=O)CCc3ccccc3)CC2)n1`, the cytotoxicity was -11.3%. With `COc1ccc(OC)c(-c2cc(C(=O)Nc3cc(C)n(Cc4ccc(Cl)cc4)n3)no2)c1` the cytotoxicity was 62.5% (active). `c1ccc2c(c1)Cn1nnnc1-2` gave a cytotoxicity of 1.3%. For `Cn1cc(/C=N/n2cnc3scc(-c4ccc(Cl)cc4)c3c2=O)c2ccccc21`, the cytotoxicity was 89.3% (active). Compound `O=C(Nc1ccc(-c2nc3ncccc3o2)cc1)c1ccco1` has a cytotoxicity of 1.1%. `Nc1nc(F)nc2c1ncn2[C@@H]1O[C@H](CO)[C@@H](O)[C@@H]1O` gave a cytotoxicity of 13.2%. `Cc1ccc(CCNC(=O)c2coc3nc4ccccc4nc23)cc1` gave a cytotoxicity of 27.6%. `Cn1cccc1Cc1nnc(SCC(=O)Nc2ccccc2)n1-c1ccc(F)cc1` showed a cytotoxicity of 0%. Compound `COc1ccccc1-c1cc(C(=O)NCc2ccc(Cl)cc2)no1` has a cytotoxicity of -15.3%. Compound `COC(=O)c1ccc(C)c(NC(=O)CN(c2ccc3c(c2)OCO3)S(C)(=O)=O)c1` has a cytotoxicity of -6.6%. `COc1ccc(S(=O)(=O)N(CC(=O)N2CCOCC2)c2cc(Cl)ccc2OC)cc1OC` gave a cytotoxicity of -21.9%. `O=C(C1=C(O)C(=O)N(CCN2CCOCC2)C1c1cccs1)c1cc2ccccc2o1` (centres undefined) showed a cytotoxicity of -34.2%. For `COc1ccc2c(c1)sc1nc(-c3ccccc3)cn12`, the cytotoxicity was 53.2% (active). Work on `Cc1ccccc1CN1C(=O)C2(OCCCO2)c2ccccc21` yielded a cytotoxicity of -4%. For `Cc1sc2ncnc(SCc3ccco3)c2c1C`, the cytotoxicity was -13.2%. In the case of `COCc1nnc(NC(=O)c2ccc(S(=O)(=O)N(C)c3ccccc3)cc2)o1`, the cytotoxicity is reported as 42.1%. Compound `COC(=O)Cc1cc(=O)n2[nH]c(C)nc2n1` has a cytotoxicity of -15.9%. `Cc1noc(C(=O)Nc2ccc3c(c2)OCO3)c1Cl` showed a cytotoxicity of 19.1%. Compound `Cc1ccc(CNC(=O)c2cn(C3CCCCC3)c(=O)c3c2c2ccccc2n3C)o1` has a cytotoxicity of -4%. For `O=C(NCc1ccccn1)c1coc(=O)c(Br)c1`, the cytotoxicity was 52.2% (active). With `O=C(NCc1ccco1)C1CN(S(=O)(=O)c2ccccc2)CCN1S(=O)(=O)c1ccccc1` (centres undefined) the cytotoxicity was -23.1%. `O=S(=O)(NCCc1csc(-c2ccccc2)n1)c1ccc2c(c1)OCCO2` gave a cytotoxicity of 6.2%. In the case of `Cc1ccc2c(c1)c1c(n2CC(O)Cn2c(C)nc3ccccc32)C(=O)CCC1` (centres undefined), the cytotoxicity is reported as -12.3%. Compound `O=C(Nc1nc(-c2ccncc2)cs1)c1ccco1` has a cytotoxicity of 9.1%. `CCOc1cc(C#N)c(NC(=O)c2ccco2)cc1OCC` showed a cytotoxicity of 12.6%. In the case of `Cc1nc2sc(C(c3ccccc3)N3CCC(O)CC3)c(O)n2n1` (centres undefined), the cytotoxicity is reported as 7.2%. Compound `CCN(CC)C(=O)C1CCCN(C/C(C)=C/c2ccccc2)C1` (centres undefined) has a cytotoxicity of -8.8%. Compound `COCCOC(=O)C1=C(C)NC(SCC(=O)NC(C)(C)C)=C(C#N)C1c1ccco1` (centres undefined) has a cytotoxicity of 10.7%. `O=C(NC1CCN(C(=O)N2c3ccccc3Sc3ccccc32)CC1)c1ccco1` showed a cytotoxicity of -12.6%. With `C=C1[C@@H](C)C2[C@H](Cc3ccccc3)NC(=O)[C@]23OC(=O)CC[C@H](O)CCC[C@H](C)C/C=C/[C@H]3[C@@H]1O` (some centres undefined) the cytotoxicity was 67.8% (active). In the case of `Cc1ccc(C)c(OCC(=O)Nc2ccc3c(c2)OCO3)c1`, the cytotoxicity is reported as -6.1%. Compound `O=C(OCC(=O)N1CCN(C(=O)c2ccco2)CC1)c1ccccc1C(=O)c1ccc(Cl)cc1` has a cytotoxicity of -5%. Compound `OC(CN1CCN(c2cccc(C(F)(F)F)c2)CC1)c1c[nH]c2ccccc12` (centres undefined) has a cytotoxicity of 26.7%. `CS(=O)(=O)Nc1ccc(C(=O)NCCSCc2ccco2)cc1` gave a cytotoxicity of -13.9%. Compound `Clc1ccc(SCCn2ccnc2)cc1` has a cytotoxicity of -0.3%. In the case of `O=S(=O)(NCC1CC1)c1cccc(S(=O)(=O)N2CCCC2)c1`, the cytotoxicity is reported as -7.4%. `Cn1c(SCc2c(F)cccc2Cl)nnc1-c1cccs1` gave a cytotoxicity of -2.8%. `CCOC(=O)C1CCN(C(=O)c2cc(S(=O)(=O)N3CCOCC3)c(Cl)cc2Cl)CC1` gave a cytotoxicity of 3.3%. Compound `CCn1c(COc2ccccc2C)nnc1SCC(=O)N1CCC(C)CC1` has a cytotoxicity of -9.2%. With `CCc1c(O)nc(SCC(=O)Nc2ccc(C)cc2)n(C2CCCCC2)c1=O` the cytotoxicity was 51.2% (active). For `Cc1cccc(Nc2nc(NCc3ccco3)nc(N3CCOCC3)n2)c1`, the cytotoxicity was 53% (active). With `CNc1sc(C(=O)c2cccs2)c(N)c1-c1nc2ccccc2s1` the cytotoxicity was 33.3%. For `Cc1c(Cl)cccc1Nc1ccccc1C(=O)O`, the cytotoxicity was -3.4%. `Cc1nc(C)c(-c2csc(NCc3ccco3)n2)s1` gave a cytotoxicity of -21.6%. For `Cc1ccc(C2(C(F)(F)F)NC(=O)N3CCCN=C3S2)cc1` (centres undefined), the cytotoxicity was -18.8%. With `Cc1cccc(C(=O)OCc2cc3ccccc3[nH]c2=O)c1` the cytotoxicity was 8.5%. `Cc1c(C(=O)OC(C)C)[nH]c2c1C(=O)CC(C)(C)C2` showed a cytotoxicity of -0.2%. Work on `COc1ccccc1C(=O)Nc1ccc2c(c1)nc(CCNC(C)=O)n2C` yielded a cytotoxicity of -7.3%. `Cc1ccc(-c2c3c(=O)n(C)c(=O)n(C)c3cn2Cc2ccccn2)cc1` gave a cytotoxicity of -3.1%. In the case of `COc1ccc(CNc2nc3c(c(=O)n(Cc4ccc(Cl)cc4)c(=O)n3C)n2C)cc1`, the cytotoxicity is reported as 26.6%.
